Test results: the supplement of paper PMC7156485

Each compound was assayed on HCC1569 (assay: H1.0 immunofluorescence intensity relative to DMSO (% of DMSO); higher = stronger H1.0 induction, active = 140 or more). Settings: concentration: 10 µM; 24 h.
Outline: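 Treatment: HCC1569 and TDF cells, 800 per well in 384-well plates with RPMI and 10% FBS, were given compounds at 10 µM for 24 h at 37 °C, in triplicate. Readout: after 3.7% formaldehyde fixation, cells were stained with a rabbit anti-H1.0 antibody, an AlexaFluor 647 secondary and DAPI. Reported values are H1.0 nuclear intensity or cell number as percent of the plate control, taken as the median of replicates, with positional smoothing for HCC1569.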
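Further: TDF is a line of transformed human dermal fibroblasts of mesenchymal origin.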

Row | SMILES | H1.0 immunofluorescence intensity
1 | CCCCCC=CCC=CC=CC=CCC(=O)CCCC(=O)O [5-Ketoeicosatetraenoic acid] | 96.5 (inactive)
2 | O=C1CN(N=Cc2ccc(-c3ccc([N+](=O)[O-])cc3)o2)C(=O)[N-]1.[Na+] [Dantrolene sodium] | 102 (inactive)
3 | Cc1ccc(S(=O)(=O)N2c3ccccc3Oc3ccccc32)cc1 [10-[(4-methylphenyl)sulfonyl]-10H-phenoxazine] | 154 (active)
4 | CC(N)=NCCCC[C@H](N)C(=O)O.Cl [L-N6-(1-Iminoethyl)lysine hydrochloride] | 91.6 (inactive)
5 | COc1cc(C2CC(=O)c3c(O)cc(O)cc3O2)ccc1O (stereo not given) [Homoeriodictyol] | 88.7 (inactive)
6 | CCN(CC)CCOC(=O)c1cc(Cl)c(N)cc1OC.Cl [SDZ-205,557 hydrochloride] | 86.8 (inactive)
7 | CCCCCC=CCC=CCC=CCCCCCCC(=O)O [8(Z), 11(Z), 14(Z)-Eicosatrienoic Acid] | 98.7 (inactive)
8 | CN1C(C(=O)Nc2ccccn2)=C(O)c2ccccc2S1(=O)=O [Piroxicam] | 98.2 (inactive)
9 | NC(=O)c1noc([C@H](CCCC2CCCCC2)CC(=O)NO)n1 | 109 (inactive)
10 | CCCCCC(O)C=CC=CCC=CCCCCC(=O)O (stereo not given) | 101 (inactive)
11 | CC(N)=NCc1cccc(CN)c1.Cl.Cl [1400W dihydrochloride] | 109 (inactive)
12 | CC1=NN(c2ccc(C(=O)O)cc2)C(=O)/C1=C\c1ccc(-c2cc(C)c(C)cc2[N+](=O)[O-])o1 | 108 (inactive)
13 | CCCCCC=CCC=CCC=CC=CC(O)CCCC(=O)O (racemic) | 102 (inactive)
14 | O=C(O)CN(CCOCCOCCN(CC(=O)O)CC(=O)O)CC(=O)O | 88.9 (inactive)
15 | O=C(OC1CC2CC3CC(C1)N2CC3=O)c1c[nH]c2ccccc12 (stereo not given) [Dolasetron] | 105 (inactive)
16 | CC1(C)CCC2=C(O1)c1ccccc1C(=O)C2=O [beta-Lapachone] | 111 (inactive)
17 | COc1ccnc(CS(=O)c2nc3cc(OC(F)F)ccc3[n-]2)c1OC.O.[Na+] (stereo not given) | 100 (inactive)
18 | C=CCc1ccccc1OCC(O)CNC(C)C.Cl (stereo not given) [Alprenolol.HCl] | 102 (inactive)
19 | Nc1nc2ccc(Cl)cc2c2nc(-c3ccco3)nn12 | 118 (inactive)
20 | CN1CCN(CCCN2c3ccccc3Sc3ccc(C(F)(F)F)cc32)CC1.Cl.Cl [Trifluoperazine dihydrochloride] | 141 (active)

Row | SMILES | H1.0 immunofluorescence intensity
21 | COc1cc2ncnc(Nc3ccc(NC(=O)c4ccccc4)cc3)c2cc1OC [Aurora Kinase Inhibitor II] | 133 (inactive)
22 | N#Cc1c(N(CC(=O)[O-])CC(=O)[O-])sc(C(=O)[O-])c1CC(=O)[O-].[Sr+2].[Sr+2] | 105 (inactive)
23 | COc1ccc(C=C2c3ccccc3C(=O)c3ccccc32)cc1O [10-(3-hydroxy-4-methoxybenzylidene)-9(10H)-anthracenone] | 207 (active)
24 | COc1ccc2c(c1)c(CC(=O)Nc1ccc(NC(C)=O)cc1)c(C)n2C(=O)c1ccc(Cl)cc1 [N-(4-acetamidophenyl)indomethacinamide] | 149 (active)
25 | CCCCCC(O)C=CC1C(=O)C=CC1CC=CCCCC(=O)O (stereo not given) [Prostaglandin J2] | 100 (inactive)
26 | O=C1Nc2ccccc2C1=Cc1c(Cl)[nH]c2ccccc12 [Cdk1 Inhibitor] | 143 (active)
27 | COc1cc2c(c(OC)c1OC)-c1ccc(OC)c(=O)cc1C(NC=O)CC2 (stereo not given) [N-Formyl-Deacetylcolchicine] | 81.9 (inactive)
28 | CCCCCCCCCCCCCCCC(O)C(N)CO (racemic) [DL-erythro-Dihydrosphingosine] | 96.9 (inactive)
29 | COC(=O)c1ccc2c(c1)NC(=O)C2=C(Nc1ccc(N(C)C(=O)CN2CCN(C)CC2)cc1)c1ccccc1 [Vargatef] | 113 (inactive)
30 | Cc1nnc(SCC2=C(C(=O)[O-])N3C(=O)C(NC(=O)Cn4cnnn4)C3SC2)s1.[Na+] (stereo not given) [Cefazolin sodium] | 89.5 (inactive)
31 | COc1ccc(C2Sc3ccccc3N(CCN(C)C)C(=O)C2OC(C)=O)cc1.Cl (stereo not given) [Diltiazem hydrochloride] | 98.3 (inactive)
32 | CCOC(=O)c1ncn2c1CN(C)C(=O)c1cc(F)ccc1-2 [Flumazenil] | 93.6 (inactive)
33 | CN1C2CCC1CC(OC(=O)c1c[nH]c3ccccc13)C2 (stereo not given) [Tropisetron] | 112 (inactive)
34 | CCCCCC(=O)C=CC=CCC=CCC=CCCCC(=O)O [15-Ketoeicosatetraenoic acid] | 86.9 (inactive)
35 | CC(C)n1c(C=CC(O)CC(O)CC(=O)O)c(-c2ccc(F)cc2)c2ccccc21 (stereo not given) [Fluvastatin] | 103 (inactive)
36 | CCCCCC=CCC=CCC=CCC=CCCCC(=O)OC(CO)COC(=O)CCCCCCCCCCCCCCCCC (stereo not given) [1-Stearoyl-2-arachidonoyl-glycerol] | 98 (inactive)
37 | COc1c2ccoc2cc2oc(C)cc(=O)c12 [Visnagin] | 82.3 (inactive)
38 | O=S(=O)(O)C1CCNCC1 [Piperidine-4-sulphonic acid] | 122 (inactive)
39 | Cn1cnc2c(NCc3ccccc3)nc(NCCO)nc21 [Olomoucine] | 94.1 (inactive)
40 | CCCCCC(O)C=CC1OC(=O)CC(O)C1CC=CCCCC(=O)O (stereo not given) [11-Dehydro-thromboxane B2] | 102 (inactive)
